Cruzain inh Det – qHTS Assay for Promiscuous and Specific Inhibitors of Cruzain (with detergent); Potency, µM, hits mostly inhibitors; AID 1478, 2009; purified cruzain, Z-FR-AMC fluorescence, 0.01% Triton; Cruzipain (Trypanosoma cruzi), P25779; 200,000 tested, 0.43% active; active = well fitted curve in the direction sought with a large enough effect; inconclusive = small, poorly fitted or top-dose-only effect, or another doubt; inactive = no such curve, though single readings can be large; an effect the other way counts as inactive or inconclusive; also: nearly all actives have a fitted effect of over 40% in size
Target sequence (P25779 123-467 limits assumed): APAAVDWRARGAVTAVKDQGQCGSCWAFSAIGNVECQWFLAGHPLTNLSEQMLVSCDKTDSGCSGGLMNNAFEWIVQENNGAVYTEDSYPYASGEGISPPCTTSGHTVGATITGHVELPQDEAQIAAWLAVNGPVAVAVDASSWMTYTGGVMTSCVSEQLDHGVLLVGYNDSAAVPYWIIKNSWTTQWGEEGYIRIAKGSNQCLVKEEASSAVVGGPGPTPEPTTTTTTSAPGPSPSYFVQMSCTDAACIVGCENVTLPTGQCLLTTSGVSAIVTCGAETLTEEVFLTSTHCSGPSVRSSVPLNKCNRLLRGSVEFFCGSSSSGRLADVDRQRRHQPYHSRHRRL
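Purified cruzain (1.5 nM final) was preincubated with compounds for 15 min at room temperature in 100 mM sodium acetate pH 5.5, 5 mM DTT, 0.01% Triton X-100. Reaction started with 2 uM Z-FR-AMC; AMC fluorescence change over 60 s gave activity.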
NS1 function inh – qHTS Assay for Inhibitors of Influenza NS1 Protein Function; Potency, µM (highest dose often 46.1 µM); 270,000 tested, 0.4% active; also: actives are rising curves; nearly all actives have a fitted effect of over 50% in size
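In this qHTS, NS1 from influenza A is expressed in budding yeast, where it slows growth. Cells are switched from glucose to 2% galactose medium (pH 6.0, -URA), treated with compound, and growth recovery is read at OD600.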
Cruzain noTriton – qHTS Assay for Promiscuous and Specific Inhibitors of Cruzain (without detergent); Potency, µM, actives largely listed as inhibitors; purified cruzain, Z-FR-AMC fluorescence, no detergent; Cruzipain (Trypanosoma cruzi), P25779; AID 1476, 2009; 200,000 tested, 2.3% active; active = well fitted curve in the direction sought with a large enough effect; inconclusive = small, poorly fitted or top-dose-only effect, or another doubt; inactive = no such curve, though single readings can be large; an effect the other way counts as inactive or inconclusive; also: nearly all actives have a fitted effect of over 40% in size
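Detergent-free condition (0.00005% Triton X-100) in acetate buffer pH 5.5 with DTT. 1.5 nM enzyme and compound were pre-mixed 15 min, then 2 uM Z-FR-AMC substrate added; reaction progress from fluorescence change between first and third reads (60 s).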
Flu NS1 inh – Assay for Inhibitors of Influenza NS1 Protein Function: Hit Validation; shares compounds with NS1 function inh; influenza NS1 function cell assay, 15-point titration; activity change, negative = inhibition, % at 32.9 µM; 1,400 tested, under 10 active; AID 492980, 2010
Hits are given with their value; n = inactive; u = inconclusive; x = no result shown. This is one part of a sample in which hits are shown more often than they occur. Unless noted, calls follow the shape of the full dose curve.

SMILES	Cruzain inh Det	NS1 function inh	Cruzain noTriton	Flu NS1 inh
CCCCCCNC(=O)C(C#N)c1nc2ccccc2nc1N1CCCC1 (configuration not stated)	n	n	n	x
O=C1CC(N(CCc2ccccc2)C(=S)Nc2ccccc2)C(=O)N1c1ccccc1 (configuration not stated)	n	n	n	x
O=C(Nc1ccccc1Cl)Oc1ccc2ccccc2c1	x	u	x	n
COc1ccc(/C=N/NC(=O)c2nc(-c3ccccc3)n(-c3ccccc3)n2)cc1	n	n	n	x
COc1cccc(C2=NOC(C(=O)Nc3cccc(C(C)=O)c3)C2)c1 (configuration not stated)	n	2.82µM	n	n
COC1=CC(=O)OC(CCc2ccccc2)C1 (configuration not stated)	n	x	n	x
Cc1ccc(C(=O)N/C(=C/c2ccco2)C(=O)N2CCCCCC2)cc1	x	u	x	n
Fc1ccc(-c2csc(N3CCC(c4ccccc4)C3)n2)cc1 (configuration not stated)	n	u	n	n
COc1ccccc1NC(=O)C1=C(C)Nc2nc(-c3ccc(N(C)C)cc3)nn2C1c1ccncc1 (configuration not stated)	n	n	u	x
Fc1ccc(NC(=S)Nc2ccc(Cl)cc2Cl)cc1	x	n	x	x
Cc1ccccc1-c1nc2scc(CCNS(=O)(=O)c3ccccc3)n2n1	n	x	n	x
S=C1c2ccccc2CN1c1ccccc1	n	u	n	n
Cc1cc(=O)[nH]c(SCC(=O)Nc2nc(-c3ccccc3)c(-c3ccccc3)o2)n1	n	u	u	n
C/C(=N/NS(=O)(=O)c1ccc(C)cc1)P(=O)(O)O	n	n	n	x
O=C(NCc1nc2ccccc2n1Cc1ccccc1Cl)c1ccccc1	n	x	n	x
CC(=O)c1cccc(NS(=O)(=O)c2ccc(N/C=C/C(=O)c3ccc(F)cc3)cc2)c1	n	u	u	n
O=C1CCCC/C1=C\Nc1ccc(O)cc1	n	u	n	n
COc1ccc2c(c1)c(C(=O)O)c(C)n2CCc1ccc(OC)c(OC)c1	x	6.3µM	x	n
Cc1cc(C)n(S(=O)(=O)c2cc(C(=O)O)c(Cl)cc2Cl)n1	n	u	n	n
CNC(=S)Nc1ccc(-c2nc3ccc(C)cc3s2)cc1	x	n	x	x
C[N+]1(C)CC[C@@H](OC(=O)[C@@](O)(c2ccccc2)C2CCCC2)C1	n	x	n	x
Cc1nnc(NC2(C(F)(F)F)C(=O)Nc3c2c(=O)n(C)c(=O)n3C)s1 (configuration not stated)	n	u	n	n
CCC(Oc1ccccc1-c1nnc(-c2ccccc2)o1)C(=O)Nc1ccc(C(C)=O)cc1 (configuration not stated)	n	x	n	x
COc1cccc(/C=C2\C(=O)N(c3cccc(C)c3)C(=O)c3ccccc32)c1	n	u	n	u
Cc1cc2cc(CNC(=O)c3cccc([N+](=O)[O-])c3)ccc2[nH]1	n	14.1µM	u	n
SMILES	Cruzain inh Det	NS1 function inh	Cruzain noTriton	Flu NS1 inh
COc1ccccc1NC(=O)c1sc2nc3n(c(=O)c2c1C)N=C(c1cccc(Br)c1)CS3	n	x	n	x
Cc1c(OCC(=O)NC(Cc2ccc(Cl)cc2)C(=O)O)ccc2c3c(c(=O)oc12)CCCC3 (configuration not stated)	x	n	x	x
CCC(C(=O)Nc1ccc(C(=O)O)cc1NC(=O)C(CC)c1ccccc1)c1ccccc1 (configuration not stated)	x	11µM	x	n
CC(=O)c1ccc(NC(=O)C2CCC(CNS(=O)(=O)c3ccc(Br)s3)CC2)cc1 (configuration not stated)	n	x	n	x
O=C(c1ccncc1)N1CCC[C@@]2(CCN(Cc3ccccc3)C2)C1	n	x	n	x
CCN(CC)S(=O)(=O)c1cccc(NC(=O)C2SC(=Nc3ccc(C)cc3C)C(C(=O)NC(C)COC)=C2N)c1 (configuration not stated)	n	13µM	n	n
COc1ccccc1CCn1c(=O)c(-c2cccs2)nc2cncnc21	n	x	n	x
O=C(O)CC1=C(O)C(=O)N(c2ccccc2)C1c1ccccc1 (configuration not stated)	n	u	u	x
COc1cc(NS(=O)(=O)c2ccc(NC(=S)NC(=O)c3cccs3)cc2)nc(OC)n1	n	u	n	x
O=C1N=C(N2CCc3ccccc3C2)S/C1=C\c1cccc(O)c1	n	u	n	u
CCC(=O)N1CCc2cc(S(=O)(=O)NC(Cc3ccccc3)C(=O)NCc3cccc(OC)c3)ccc21 (configuration not stated)	n	x	n	x
Cc1ccc(N(CC(=O)NN=C2CCN(C)CC2)S(=O)(=O)c2ccccc2)c(C)c1	n	4.5µM	n	n

Bioassay records deposited in PubChem by National Center for Advancing Translational Sciences (NCATS).
